# Most compounds without a hit are left out; they make up all but 2.5% or so of the library.
# POLI inh: blocks human DNA polymerase iota activity; AID 588590; Q9UNA4; Pol iota fluorescent replication assay, 10 min; Potency, µM (titrated, usually from 115 µM), most hits filed as inhibitors; 390,000 compounds, 1% hits
#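 Fluorescent replication assay read twice, at 0 min and 10 min after adding 50 nM (final) substrate. Enzyme (10 nM) and compounds were first incubated 15 min at room temperature; enzyme-free buffer wells were negative controls.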
# Pol eta inh: blocks human DNA polymerase eta activity; Potency, µM (titrated, usually from 114 µM), actives largely listed as inhibitors; AID 588591; Q9Y253; recombinant Pol eta, fluorescent DNA replication assay; 390,000 compounds, 1.2% hits
#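 Pol eta at 10 nM preincubated with compounds 15 min at room temperature; reaction started with fluorescent substrate (50 nM final) and read kinetically at 0 and 10 min.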
# Pol kappa inh: DNA polymerase kappa (human) inhibition; Q9UBT6; purified Pol kappa, fluorescent DNA synthesis assay, 10 min; Potency, µM (doses to about 107 µM), hits mostly inhibitors; 400,000 compounds, 0.53% hits; AID 588579
#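 50 nM final substrate added after 15 min RT preincubation of 10 nM Pol kappa with compound; fluorescence read at 0 and 10 min.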
# Pol beta inh: DNA polymerase beta (human) inhibition | P06746 | Pol beta primer extension/strand displacement, fluorescence kinetic | Potency, µM (highest dose often 114 µM), actives largely listed as inhibitors | 340,000 compounds, 1.3% hits | AID 485314
#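 Reaction started by 50 nM substrate onto compound-treated Pol beta (10 nM, 15 min preincubation, room temperature); plates read at 0 min and 10 min. Normalized concentration-effect data fitted by four-parameter Hill equation.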
# WRN inhibitor: blocks human WRN helicase; AID 651768; WRN helicase unwinding, fluorescent forked duplex, kinetic; Q14191; Potency, µM (series often up to 114 µM), usual class: inhibitors; 360,000 compounds, 0.46% hits; further: nearly all actives have a fitted effect of over 55% in size
#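 WRN at 20 nM final preincubated with compound 15 min at room temperature; reaction started with 100 nM fluorophore/quencher forked duplex oligonucleotide and 2 mM ATP final. Unwinding followed kinetically by red fluorescence (ex 525, em 598 nm).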
# L3MBTL1 block: blocks human L3MBTL1; Q9Y468; AlphaScreen L3MBTL1–H3K9me1 peptide binding; Potency, µM (series often up to 57.1 µM), actives largely listed as inhibitors; 230,000 compounds, 0.66% hits; further: nearly all actives have a fitted effect of over 60% in size
# Target sequence (Q9Y468 whole entry, looked up): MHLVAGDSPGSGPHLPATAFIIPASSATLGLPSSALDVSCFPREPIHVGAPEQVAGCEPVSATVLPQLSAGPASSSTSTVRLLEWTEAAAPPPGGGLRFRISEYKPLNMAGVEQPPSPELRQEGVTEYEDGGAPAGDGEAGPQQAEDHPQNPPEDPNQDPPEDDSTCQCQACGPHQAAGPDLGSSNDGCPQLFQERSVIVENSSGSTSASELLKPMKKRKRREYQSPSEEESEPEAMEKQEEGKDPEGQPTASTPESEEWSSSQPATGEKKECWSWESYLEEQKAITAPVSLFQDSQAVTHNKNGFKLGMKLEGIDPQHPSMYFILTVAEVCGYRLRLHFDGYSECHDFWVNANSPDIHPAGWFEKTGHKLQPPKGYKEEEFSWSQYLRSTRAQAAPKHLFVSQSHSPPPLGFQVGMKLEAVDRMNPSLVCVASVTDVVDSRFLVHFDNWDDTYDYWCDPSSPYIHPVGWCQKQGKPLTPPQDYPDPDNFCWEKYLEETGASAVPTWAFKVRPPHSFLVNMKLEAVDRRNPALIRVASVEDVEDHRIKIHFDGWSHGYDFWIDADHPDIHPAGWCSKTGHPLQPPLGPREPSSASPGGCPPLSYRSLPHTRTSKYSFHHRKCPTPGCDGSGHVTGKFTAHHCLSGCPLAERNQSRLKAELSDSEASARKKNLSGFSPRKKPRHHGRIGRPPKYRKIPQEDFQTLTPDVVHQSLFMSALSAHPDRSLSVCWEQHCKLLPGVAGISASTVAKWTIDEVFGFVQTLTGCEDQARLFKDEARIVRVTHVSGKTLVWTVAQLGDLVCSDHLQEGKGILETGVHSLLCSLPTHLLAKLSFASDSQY
#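 L3MBTL1 50 nM + b-AHA-H3(1-15)K9me1 75 nM, 30 min RT; compound added, 30 min RT; streptavidin donor/Ni-chelate acceptor beads 10 ug/mL each final, 30 min RT dark; AlphaScreen read.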
# A number is an active result; n = inactive; u = inconclusive; x = not tested or not shown; ! = repeats disagree; [ ] = dose if it differs, or a comment. The call rests on the fitted dose curve; in most records, active means well fitted curve in the direction sought with a large enough effect; inconclusive means small, poorly fitted or top-dose-only effect, or another doubt; inactive means no such curve, though single readings can be large; an effect the other way counts as inactive or inconclusive.
SMILES,POLI inh,Pol eta inh,Pol kappa inh,Pol beta inh,WRN inhibitor,L3MBTL1 block
N#C/C(=C\c1ccc(-c2ccc([N+](=O)[O-])cc2)o1)C(=O)Nc1nc(-c2cccs2)cs1,14.1µM,31.6µM,u,u,n,x
Cc1ccc(NC(=O)C2CCN(S(=O)(=O)c3ccc4c(c3)NC(=O)C(C)S4)CC2)c(Cl)c1 (stereo not drawn),15.8µM,n,n,u,n,x
Cc1c(C(=O)OC2CCCC2)[nH]c2c1C(=O)CC(c1ccco1)C2 (stereo not drawn),u,u,u,u,n[11.6 µM],n
N#C/C(=C/c1ccc(-c2cccc([N+](=O)[O-])c2)o1)C(=O)Nc1nc(-c2cccs2)cs1,u,n,n,x,n,x
O=c1c(OC2OC(CO)C(O)C(O)C2OC2OC(CO)C(O)C(O)C2OC2OC(CO)C(O)C(O)C2O)c(-c2ccc(O)c(O)c2)oc2cc(O)cc(O)c12 (stereo not drawn),50µM,u,56µM,u,n,x
COc1cc(C2C(C#N)=C(N)OC3=C2C(=O)CCC3)c([N+](=O)[O-])cc1OC (stereo not drawn),7.1µM,20µM,89µM,n,u,u
Cc1ccc(S(=O)(=O)c2nnn3c2nc(NC2CCN(Cc4ccccc4)CC2)c2ccccc23)cc1C,45µM,n,u,n,n,x
CN(C)/C=N/NC(=O)c1ccccc1Cl,n,n,n,n,n,n
CCCN(CCC)C(=O)c1nn(C)c2c1CSc1ccccc1-2,n,n,n,n,x,x
COc1ccc2ccccc2c1C1CC(=O)N2CN(Cc3ccco3)CSC2=C1C#N (stereo not drawn),u,89.1µM,n,50.1µM,n,n
O=S(=O)(Nc1ccccc1)c1cccc2nsnc12,56.2µM,u,u,n,n[11.6 µM],n
Cc1ccc(OCC(=O)Nc2cc(S(=O)(=O)N3CCOCC3)ccc2Cl)c([N+](=O)[O-])n1,n,n,n,n,n,x
CN1c2ccccc2C(C)(C)C12C=Nc1c(cc(N3CCOCC3)c3ccccc13)O2 (stereo not drawn),3.5µM,n,n,n,n,n
CCC(=O)Nc1cccc(-c2nc3ccccc3o2)c1,n,n,n,n,n,n
COc1ccc(-c2csc3nc(C)n(-n4cccc4)c(=O)c23)cc1,n,n,n,n,n,n
Cc1ccc(C(=O)Nc2ccc(O)c(C(=O)O)c2)o1,n,14µM,n,u,n[11.6 µM],n[11.4 µM]
CCOC(=O)C(C#N)=C1CCC=C(C)C1,x,n,x,x,n,x
O=C(O)c1ccc(-n2c(O)c(C=C3N=c4ccccc4=N3)sc2=S)cc1,2.24µM,n,u,n,n[11.6 µM],n
COc1cc(/C=N/NC(=O)c2ccc(CSc3nc4ccccc4[nH]3)cc2)cc(OC)c1OC,u,u,u,10µM,n,n
COc1ccc2ccccc2c1C1CC(=O)N2CN(C3CCCCC3)CSC2=C1C#N (stereo not drawn),u,u,n,89.1µM,n,n
CCCCCCC(=O)N1C/C=C\C(c2ccc(OC)cc2)N(Cc2ccc(F)cc2)C(=O)[C@H]1Cc1ccccc1 (stereo partly drawn),n,n,n,n,n,x
CC(=O)Nc1cccc(NC(=O)Nc2cccc(Cl)c2C)c1,n,n,n,44.7µM,n,n
CCn1c(C)cc(/C=C2/SC(=S)NC2=O)c1C,n,n,n,n,n,n
Cc1c2cnn(CC(=O)NCc3ccc(Cl)cc3)c(=O)c2c(C)n1Cc1ccc(F)cc1,n,n,n,u,x,x
CCOC(=O)N1CCC(NC(=O)c2cccc3c2C(=O)N(c2ccc(OC)cc2)C3)CC1,u,17.8µM,50.1µM,10µM,n,x
COc1ccccc1C(=O)NC(=O)CSc1nnnn1C,n,n,n,x,n,n
Cc1cccc(NC(=S)N(Cc2cccc(Br)c2)CC2CCC(C(=O)O)CC2)c1 (stereo not drawn),n,n,n,n,n,x
COc1ccccc1Nc1nn2c(=O)c3ccc(C(=O)NCCCOC(C)C)cc3nc2s1,u,u,n,45µM,x,x
